A short description of test [1]: Cell Viability - Hek293 (AID 427;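 active = compounds whose dose-response curve shows a full or clear partial loss of cell viability, called from curve shape rather than a numeric limit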;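 also: potency is read from the fitted curve at half-maximal effect; cells exposed to compound for 40 hours at 37 °C before reading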). The settings on record: qHTS. The gist of the method:
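HEK293 cells in complete medium were exposed to compound for 40 hr at 37 °C, then cellular ATP was read by CellTiter-Glo luminescence. Data were normalized to DMSO (basal) and 100 uM tamoxifen (100% inhibition), and AC50 came from Hill fits.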
In general terms: qHTS replaces the single test concentration by a dilution series.

The nature of test [2]: Cellular Toxicity (caspase-3) SHSY5Y (AID 657). Also: potency is read from the fitted curve at half-maximal effect. The settings on record: SH-SY5Y caspase-3 activation; series mostly up to 91.7 µM. The gist of the method: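 qHTS, SH-SY5Y, 1500 cells/well, 5 h pre-incubation 37 °C; compound 16 h 37 °C; Caspase-Glo 3/7 1 h RT; luminescence. Norm.: DMSO = 0, 10 uM staurosporine = 100%. Hill fit → AC50.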
Test [3] can be described thus: Cellular Toxicity (caspase-3) SK-N-SH (AID 661). The settings on record: SK-N-SH caspase-3 activation, qHTS, DMSO as zero, staurosporine as full; series mostly up to 91.7 µM. The gist of the method: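 Luminescent Caspase-Glo 3/7 read-out after 16 hr compound exposure of SK-N-SH neuroblastoma cells at 37 °C. Signal increase normalized to DMSO (basal) and 10 uM staurosporine (100%); AC50 from Hill equation fits of qHTS concentration-response data.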

Test [4] can be described thus: Cellular Toxicity (caspase-3) NIH 3T3 (AID 666).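 Also: 0% = DMSO basal and 100% = 100 µM tamoxifen stimulation.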 The following applies: NIH 3T3 caspase-3 activation, apoptosis/toxicity, 0% DMSO, 100% is 100 µM tamoxifen; series mostly up to 92.2 µM. The gist of the method:
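NIH 3T3, 1000 cells/well, 5 hr settle then 16 hr compound at 37°C; Caspase-Glo 3/7, 20 min RT, luminescence. DMSO = basal, 100 uM tamoxifen = 100%. Hill-equation AC50, qHTS.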

Test [5] is described as follows: Cell Viability - LYMP2-009 (AID 968). Also: nearly all actives have a fitted effect of over 55% in size. Also: potency is read from the fitted curve at half-maximal effect. The settings on record: LYMP2-009 lymphoblastoid cell viability; series mostly up to 92.2 µM.
Test [6] can be described thus: Cell Viability - LYMP2-017 (AID 972).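 Also: cells exposed to compound for 24 hours at 37 °C; nearly all actives have a fitted effect of over 55% in size.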 Also: potency is read from the fitted curve at half-maximal effect. The settings on record: LYMP2-017 lymphoblastoid cell viability; series mostly up to 92.2 µM. The gist of the method:
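Luminescent ATP read-out (CellTiter-Glo, 30 min RT) reports viable cell number. Cells: human lymphoblastoid line, 2500 per well, 5 hr preincubation, 24 hr compound exposure at 37 C. AC50 is derived from qHTS concentration-response data using the standard Hill model.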

Test [7] can be described thus: Cell Viability - LYMP2-021 (AID 974).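 Also: compound exposure lasts 24 hours at 37 °C; nearly all actives have a fitted effect of over 55% in size.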 Also: potency is read from the fitted curve at half-maximal effect. The following applies: LYMP2-021 lymphoblastoid cells viability; series mostly up to 92.2 µM. The gist of the method: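 ATP luminescence (CellTiter-Glo, 30 min RT) after 24 h compound exposure at 37 C; 2500 human lymphoblastoid cells/well, 5 h settle beforehand. Cytotoxicity = concentration-dependent ATP drop, AC50 by Hill fit.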

Test [8] can be described thus: Cell Viability - LYMP2-025 (AID 976). Also: potency is read from the fitted curve at half-maximal effect. The following applies: LYMP2-025 lymphoblastoid cell viability; series mostly up to 92.2 µM. The gist of the method: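 CellTiter-Glo luminescence (cellular ATP) after 24 h compound exposure at 37 C; LYMP2-025 human lymphoblastoid cells, 2500/well, complete medium. Tetraoctylammonium bromide positive control. AC50 by Hill equation fit of qHTS concentration-response.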

Test [9] is described as follows: Cell Viability - LYMP2-007 (AID 979).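 Also: cells exposed to compound for 24 h before reading; nearly all actives have a fitted effect of over 60% in size.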 Also: potency is read from the fitted curve at half-maximal effect. The following applies: LYMP2-007 lymphoblastoid cell viability; series mostly up to 92.2 µM. The gist of the method: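 qHTS cytotoxicity: 2500 cells/well, 5 hr 37 C settle, compound 24 hr 37 C, CellTiter-Glo 30 min RT, luminescence. Decrease in ATP = toxicity. AC50 by standard Hill equation; tetraoctylammonium bromide positive control.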

Test [10] is described as follows: Cell Viability - LYMP2-012 (AID 982).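 Also: cellular ATP by luciferase luminescence where a drop means cytotoxicity; cells exposed to compound for one day before reading; nearly all actives have a fitted effect of over 55% in size.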 Also: potency is read from the fitted curve at half-maximal effect. The settings on record: LYMP2-012 lymphoblastoid cell viability qHTS; series mostly up to 92.2 µM.
A short description of test [11]: Cell Viability - LYMP2-020 (AID 986). Also: nearly all actives have a fitted effect of over 55% in size. Also: potency is read from the fitted curve at half-maximal effect. The settings on record: series mostly up to 92.2 µM. The gist of the method:
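qHTS, 2500 cells/well; 5 hr then 24 hr compound exposure, 37 C; CellTiter-Glo luminescence after 30 min RT; ATP decrease taken as cytotoxicity; AC50 via Hill equation; tetraoctylammonium bromide positive control.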

Test [12] is described as follows: Cell Viability - LYMP1-002 - Assay at 40 hr (AID 994). Also: nearly all actives have a fitted effect of over 60% in size. Also: potency is read from the fitted curve at half-maximal effect. The settings on record: LYMP1-002 lymphoblastoid cell viability; series mostly up to 92.2 µM. The gist of the method:
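qHTS cytotoxicity; 2500 cells/well, 5 hr 37 C settle, compound 40 hr 37 C. CellTiter-Glo, 30 min RT, luminescence (ATP). Concentration-response, Hill fit → AC50. Pos. ctrl tetraoctylammonium bromide.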

Test [13] deals with Voltage-gated inwardly rectifying potassium channel KCNH2 (Homo sapiens) (UniProt Q12809). Put plainly: qHTS Assay for Small Molecule Inhibitors of the Human hERG Channel Activity (AID 588834).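 Also: lower thallium flux fluorescence means stronger hERG block; nearly all actives have a fitted effect of over 50% in size.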 Also: potency is read from the fitted curve at half-maximal effect. The following applies: U2OS BacMam hERG, FluxOR thallium flux fluorescence; series mostly up to 92.2 µM. The gist of the method:
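Step 1: BacMam hERG transduction of U2OS, 4 hrs RT. Step 2: overnight 37 °C, plate 2000 cells/well, 4 hr. Step 3: FluxOR load, compound 10 min, stimulate, read fluorescence.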

Test [14] can be described thus: qHTS assay for small molecule disruptors of the mitochondrial membrane potential - 5 hr assay (AID 651755; calls by dose curve; also: nearly all actives have a fitted effect of over 40% in size; also: potency is read from the fitted curve at half-maximal effect). The settings on record: JC-1-type ratio dye; series mostly up to 92.2 µM. The gist of the method: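 Seed HepG2 overnight, add compound, incubate 5 hr at 37C and 5% CO2, stain 30 min with Mito-MPS, then measure monomer (490/535 nm) and aggregate (540/590 nm) fluorescence.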

Test [15] deals with Peroxisome proliferator-activated receptor alpha (Homo sapiens) (UniProt Q07869). Put plainly: qHTS assay for small molecule agonists of the peroxisome proliferator-activated receptor alpha (PPARalpha) signaling pathway (AID 651778). Also: % of control where 0% means no effect. The following applies: PathHunter PPARalpha complementation, chemiluminescence, 6 h; max response: stronger effect = higher value. The gist of the method: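 Cells plated at 2,000/well and held overnight at 37 C, 5% CO2, then compound added by pin tool for 6 hr; after PathHunter detection reagent and 60 min at room temperature, chemiluminescence from enzyme complementation was read.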
Sequence of Peroxisome proliferator-activated receptor alpha (Homo sapiens) (Q07869 whole entry, looked up): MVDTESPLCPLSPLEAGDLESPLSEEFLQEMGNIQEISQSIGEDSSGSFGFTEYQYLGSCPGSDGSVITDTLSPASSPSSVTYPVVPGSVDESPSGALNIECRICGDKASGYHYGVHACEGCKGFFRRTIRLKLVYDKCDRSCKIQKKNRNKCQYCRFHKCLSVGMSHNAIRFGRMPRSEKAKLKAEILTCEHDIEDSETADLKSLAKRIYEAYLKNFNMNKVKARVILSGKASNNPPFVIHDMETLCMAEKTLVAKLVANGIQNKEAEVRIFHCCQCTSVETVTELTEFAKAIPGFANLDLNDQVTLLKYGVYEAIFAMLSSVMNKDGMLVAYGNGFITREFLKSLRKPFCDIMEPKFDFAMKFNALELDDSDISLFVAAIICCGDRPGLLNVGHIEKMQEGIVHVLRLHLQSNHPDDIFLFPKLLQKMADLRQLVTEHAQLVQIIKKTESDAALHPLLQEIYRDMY

The nature of test [16]: qHTS assay for small molecule agonists of the antioxidant response element (ARE) signaling pathway measured by Nrf2-dependant transcriptional activity - cell viability counter screen (AID 720653; active = well fitted curve in the direction sought with a large enough effect in the repeat runs; an effect the other way counts as inactive or inconclusive; also: potency is read from the fitted curve at half-maximal effect; as to max response: % is scaled to controls: 0 for no effect and ±100 for the full control effect). The following applies: ARE-bla HepG2 viability, CellTiter-Glo ATP luminescence, 16 h; max response: stronger effect = lower value. The gist of the method:
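ARE-bla HepG2 cells (2,000/well) rested 5 hrs at 37C/5% CO2, then exposed to compounds in DMSO for 16 hrs. Viability was read in the same wells as intracellular ATP by luminescence, 30 min at room temperature after reagent addition.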

The nature of test [17]: Cell Viability - HepG2 (AID 433; calls by dose curve;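 also: potency is read from the fitted curve at half-maximal effect; potency for ATP loss meaning cytotoxicity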). The following applies: qHTS. The gist of the method:
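Read-out is luciferase-based quantitation of cellular ATP as a measure of viable HepG2 cells after 40 h treatment at 37 °C. Signal decrease is scaled between DMSO-only and 100 uM tamoxifen controls, with AC50 fitted by the Hill equation.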

Test [18] can be described thus: MultiTox-Fluor Cytotoxicity Assay - LYMP1-003 - Dead Cells (AID 961). Also: nearly all actives have a fitted effect of over 70% in size. Also: potency is read from the fitted curve at half-maximal effect. The settings on record: LYMP1-003 lymphoblastoid cells, dead-cell protease fluorescence; series mostly up to 92.2 µM. The gist of the method: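 LYMP1-003 human lymphoblastoid cells (2500/well) exposed to compound 16 h at 37 C in complete medium; dead-cell protease read with bis-AAF-R110 fluorescence (Ex/Em 485/520) after 60 min at room temperature. Normalized to DMSO and 15 uM tetraoctylammonium bromide; AC50 from Hill fit.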

The nature of test [19]: Cell Viability - LYMP1-002 - Assay at 24 hr (AID 993). Also: potency is read from the fitted curve at half-maximal effect. The following applies: LYMP1-002 lymphoblastoid cells viability; series mostly up to 92.2 µM. The gist of the method:
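CellTiter-Glo luminescence (intracellular ATP) after 24 h compound exposure, 37 C, in LYMP1-002 human lymphoblastoid cells; decreased ATP taken as cytotoxicity. AC50 from standard Hill fit of concentration-response curves.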

The nature of test [20]: qHTS assay for small molecule antagonists of the retinoid-related orphan receptor gamma (ROR-gamma) signaling pathway - cell viability counter screen (AID 720652; active = well fitted curve in the direction sought with a large enough effect in the repeat runs; an effect the other way counts as inactive or inconclusive;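 also: compound exposure lasted 16 hr before ATP read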; also: potency is read from the fitted curve at half-maximal effect). The following applies: RORgamma reporter cell line viability counter screen; series mostly up to 92.2 µM. The gist of the method: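 CHO RORE-LUC/TET-ROR line, 1,000 cells/well, 37 C 5% CO2 5 hr; cpd or DMSO + doxycycline induction, 16 hr. CellTiter-Glo, 30 min RT, luminescence = ATP content.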

Drawing on PubChem BioAssay (NCATS), this text covers Potency, outcome and max response for six compounds.

Where “and” joins values, the source holds several entries; their conditions need not be identical. Equal entries are not always repeated. Values without a mark were called inactive. Records with an inconclusive call do not appear. Calls of active or inactive are those of the source. Unless noted, calls follow the shape of the dose curve; as a rule, active = well fitted curve in the direction sought with a large enough effect; inconclusive = small, poorly fitted or top-dose-only effect, or another doubt; inactive = no such curve, though single readings can be large; an effect the other way counts as inactive or inconclusive. Some results are limits rather than exact numbers.

Sequence of Voltage-gated inwardly rectifying potassium channel KCNH2 (Homo sapiens) (Q12809 whole entry, looked up): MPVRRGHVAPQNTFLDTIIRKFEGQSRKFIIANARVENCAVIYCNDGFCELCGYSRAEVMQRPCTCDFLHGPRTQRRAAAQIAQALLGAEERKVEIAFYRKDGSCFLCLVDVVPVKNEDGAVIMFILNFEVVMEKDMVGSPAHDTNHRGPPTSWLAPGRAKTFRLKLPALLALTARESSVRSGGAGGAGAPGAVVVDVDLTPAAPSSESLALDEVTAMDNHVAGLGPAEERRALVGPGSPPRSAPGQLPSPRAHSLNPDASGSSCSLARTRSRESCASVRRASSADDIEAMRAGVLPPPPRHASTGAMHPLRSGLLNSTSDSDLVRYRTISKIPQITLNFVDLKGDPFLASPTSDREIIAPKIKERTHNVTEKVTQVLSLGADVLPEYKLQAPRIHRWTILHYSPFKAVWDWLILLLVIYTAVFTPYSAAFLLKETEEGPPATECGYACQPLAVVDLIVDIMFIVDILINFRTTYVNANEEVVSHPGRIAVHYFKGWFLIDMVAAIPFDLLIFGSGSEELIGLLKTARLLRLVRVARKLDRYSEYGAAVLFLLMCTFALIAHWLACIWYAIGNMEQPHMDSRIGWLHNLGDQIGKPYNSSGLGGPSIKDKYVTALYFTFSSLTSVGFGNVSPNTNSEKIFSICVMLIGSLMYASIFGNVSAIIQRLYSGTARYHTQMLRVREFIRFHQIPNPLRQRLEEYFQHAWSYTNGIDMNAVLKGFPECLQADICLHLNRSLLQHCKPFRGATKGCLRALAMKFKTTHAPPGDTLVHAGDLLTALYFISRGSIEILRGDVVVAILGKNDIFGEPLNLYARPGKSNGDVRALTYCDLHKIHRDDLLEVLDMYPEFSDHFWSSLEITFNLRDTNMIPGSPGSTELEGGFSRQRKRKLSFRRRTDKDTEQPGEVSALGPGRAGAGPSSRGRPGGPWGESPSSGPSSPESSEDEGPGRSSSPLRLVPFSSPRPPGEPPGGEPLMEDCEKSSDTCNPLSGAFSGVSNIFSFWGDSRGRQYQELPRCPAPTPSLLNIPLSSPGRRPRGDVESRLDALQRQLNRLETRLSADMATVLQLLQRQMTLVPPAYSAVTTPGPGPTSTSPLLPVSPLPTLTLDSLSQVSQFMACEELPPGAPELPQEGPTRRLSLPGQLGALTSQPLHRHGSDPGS

In the case of `Clc1ccc(C(c2ccc(Cl)cc2)C(Cl)Cl)cc1`, the Potency in [1] was 45.4 µM (active); in test [2], 50.1 µM (active); in [12], 50.1 µM (active); in [13], 22.4 µM (active); in test [14], 66.8 µM (active). The call in [3] and in test [4] was inactive. The Potency entry in test [5], in test [6], in test [7], in test [8], in test [9] and in test [10] was “inactive” each time. Moreover, in [11], the Potency entry is “inactive”. Also, the max response in test [15] is 16.9%; in test [16], -1.77% and -12.4%.

`C(=NC1CCCCC1)=NC1CCCCC1`: the Potency in test [17] was 3.31 µM (active); in test [16], 7.94 µM (active). Besides, the Potency entry in test [2], in [18], in test [19], in test [12] and in test [14] was “inactive” each time. The call in test [3] and in [4] was inactive. Moreover, in test [15], the max response is -9.68% and -4.28%.

Consider `FC(F)(F)c1ccc(Cl)cc1`, for which the Potency in [1] and in [17] was above 92 µM in each case. The Potency result in test [2], in test [18], in [5], in test [6], in test [7] and in [8] was “inactive” throughout. The Potency entry in test [9], in test [10], in test [11], in [19], in test [12] and in test [13] was “inactive” throughout. In addition, the Potency entry in test [14] and in [20] was “inactive” each time. The compound was classed as inactive in test [3] and in test [4]. Further, the max response in [15] is 1.19% and -0.788%.

`Nc1ccccc1C(=O)OCCc1ccccc1`: the Potency in test [1] and in test [17] was above 92 µM in each case. Also, the Potency entry in test [2], in [18], in [5], in [6], in test [7] and in [8] was “inactive” in each case. Further, the Potency entry in [9], in test [10], in [11], in test [19], in [12] and in [14] was “inactive” in each case. The Potency entry in test [20] is “inactive”. For the same compound, the compound was called inactive in test [3]. Moreover, the max response in test [16] was 0.51%.

On to `O=[N+]([O-])c1cc(C(F)(F)F)cc([N+](=O)[O-])c1Cl`, for which the Potency in test [1] was above 92 µM; in test [17] it was above 92 µM; in [5] it was 31.6 µM (active); in test [6] it was 31.6 µM (active); in test [7] it was 31.6 µM (active); in [8], 50.1 µM (active). Also, the Potency was 39.8 µM (active) in test [9], 31.6 µM (active) in test [10], 31.6 µM (active) in test [11] and 66.8 µM (active) in test [20]. Also, the Potency entry in test [2], in test [18], in test [19], in [12], in test [13] and in [14] was “inactive” throughout. In addition, the call in test [4] was inactive. In addition, the max response in [15] was -4.28%; in test [16] it was 4.67%.

For the compound `N#CSCSC#N`, the Potency in test [1] was 34.5 µM (active); in [17], 50.3 µM (active); in test [18], 25.1 µM (active); in [5] it was 5.01 µM (active); in [6], 5.01 µM (active); in test [7], 5.01 µM (active). Also, the Potency in test [8] is 10 µM (active); in [9], 6.31 µM (active); in [10], 5.01 µM (active); in test [11], 5.01 µM (active); in test [19], 12.6 µM (active); in [12], 31.6 µM (active). The Potency in [13] is 31.6 µM (active); in test [20], 9.44 µM (active); in test [16], 44.7 µM (active) and 39.8 µM (active). In test [4], the result was inactive. Besides, the Potency entry in test [14] was “inactive”.
